Pf growth 48h: P. falciparum growth inhibition at 48 hours (one generation); actives 5.9% (n = 310,000); Potency, µM (series often up to 28.7 µM), inactives show top-dose activity change, negative = inhibition, actives largely listed as inhibitors; AID 504832; P. falciparum luciferase growth in erythrocytes, 48 h; also: potency is read from the fitted curve at half-maximal effect; % is scaled to controls: 0 for no effect and ±100 for the full control effect
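A one-generation exposure of luciferase-tagged malaria parasites in RPMI 1640/Albumax erythrocyte culture, 37 C and 5% CO2. Inhibition is inferred from decreased luminescence after adding detection reagent.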
CHX counter: counter-screen hit for Shiga toxin inhibitors, cycloheximide; cell reporter, cycloheximide protein synthesis inhibition counterscreen; actives 12% (n = 300,000); max response, %; in the data active = max response mostly above about 13%, no sharp cut-off; inactive = mostly below about 14%; also: read at 38.3 µM for the half of the compounds with a filed dose; 0% is about no effect
HCMV inh: inhibitors of human cytomegalovirus; HFF cells, HCMV-luciferase reporter, 72 h; stronger effect = lower value; activity change, negative = inhibition, % at 57.5 µM; actives 4.5% (n = 410,000); in the data active = activity change below about -60%; inconclusive = no clear call, values can overlap the other calls; inactive = above about -39%; also: % is scaled to controls: 0 for no effect and ±100 for the full control effect
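After 16 h attachment at 37C, HFF cells received test compound and HCMV-luciferase (1 PFU/cell); reporter luminescence read 72 h later, data normalized against buffer-only and known inhibitor Salinomycin.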
Pf growth 96h: P. falciparum growth inhibition at 96 hours | Potency, µM (highest dose often 28.7 µM), for the others: at the top dose activity change, negative = inhibition, actives largely listed as inhibitors | AID 504834 | actives 6.9% (n = 320,000) | P. falciparum luciferase reporter growth, 96 h; also: potency is read from the fitted curve at half-maximal effect; % is scaled to controls: 0 for no effect and ±100 for the full control effect
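Compounds incubated with erythrocytes infected by luciferase-expressing P. falciparum (2% hematocrit, 0.05% parasitemia final) for 96 hours, 37 C in 5% CO2. Growth inhibition scored as decreased luciferase luminescence.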
Shiga inhibitor: inhibitors of Shiga toxin in Vero cells. Vero cells, Shiga toxin protein synthesis inhibition reporter. inhibition, % at 38.7 µM. actives 9.2% (n = 290,000). AID 2315; in the data active = inhibition mostly above about 28%, no sharp cut-off; inactive = mostly below about 43%; also: 0% is about no effect
The depositor's hits bear a star; ? = inconclusive; / = not tested or not shown; + = active, no number; [ ] = remark or other dose. Only some compounds are listed: those with a hit (about 20% of all), similar ones and a draw of the others. Unless noted, calls follow the shape of the dose curve; as a rule, active = well fitted inhibition curve with a large enough effect; inconclusive = small, poorly fitted or top-dose-only effect, or another doubt; inactive = no such curve, though single readings can be large or run the other way.

SMILES	Pf growth 48h	CHX counter	HCMV inh	Pf growth 96h	Shiga inhibitor
O=S(=O)(NCc1ccccc1)c1ccc(S(=O)(=O)N(Cc2ccccn2)C2CCCC2)cc1	10µM*	-3	-11	?	-6
Cc1ccc(-c2cnc(N)n2C)cc1C	?	30*	8	4.7µM*	32
CCOC(=O)C1=C(CN2CCN(c3ccc(OC)cc3)CC2)NC(=O)NC1c1ccc(OC)cc1 (configuration not stated)	/	/	-26	/	/
Cc1c(C(=O)Nc2cccc([N+](=O)[O-])c2)csc1-c1ccccc1	112%	46*	-75*	-41%	83*
COc1ccc(NC(=O)CC(C)n2ccnc2)cc1 (configuration not stated)	16%	0	68	159%	-13
O=C1CCC(C(=O)NCCN2C(=O)S/C(=C\c3cccnc3)C2=O)=NN1	13%	-2	?	4%	-23
CCOC(=O)CCCCC(=O)c1[nH]c(=O)[nH]c1CSc1nnc2c3ccccc3n(C(C)C)c2n1	?	4	?	?	-12
CCCCC(=O)Nc1ccccc1CC	14%	-2	0	32%	-11
COc1cccc(C(=O)NNC(=O)Cc2ccc(Cl)cc2)c1	5%	-2	?	2.9µM*	-14
Cc1ccc(S(=O)(=O)Nc2ncnc3ccccc23)cc1	26%	16	-18	35%	27
O=C(N/N=C/c1cn(-c2ccccc2)nc1-c1cccnc1)c1cccnc1	?	5	-27	?	2
O=C(NCCc1c[nH]c2ccccc12)C1CCN(S(=O)(=O)c2ccc(F)cc2)CC1	-15%	-2	13	-15%	-4
COCCN1CCN(C(=O)c2cc(COc3ccc(Cl)cc3OC)on2)CC1	9%	58*	23	19%	94*
O=C(c1ccncc1)N1N=C(c2ccc(Cl)cc2)CC1c1ccccc1O (configuration not stated)	?	45*	55	?	116*
O=C(Cn1ncn2c(cc3sccc32)c1=O)NC1CCCC1	17%	-8	2	8.3µM*	-7
COc1ccc(S(=O)(=O)N/N=C(/C)c2ccncc2)cc1OC	-5%	2	17	267%	-9
COc1ccccc1CCNC(=O)C(=O)NCC(c1ccco1)S(=O)(=O)c1cccs1 (configuration not stated)	/	/	-5	/	/
CCN(CC(=O)Nc1cc(Cl)ccc1C)C(=O)c1ccc(=O)n(Cc2ccccc2)n1	?	2	?	9.3µM*	-13
CCN1CCN(S(=O)(=O)c2ccc(Cl)c(C(=O)N(C)Cc3cccc(OC)c3)c2)CC1	?	/	-29	6%	/
CCNc1nc(-c2ccc(Cl)cc2)cs1	272%	52*	4	/	81*
CCCOc1ccc2nc(C)c(CCC)c(SC(=N)N)c2c1	1.2µM*	1	26	6.6µM*	-3
C=CCc1ccc(OC(=O)NC2CCCCC2)c(OC)c1	38%	28*	-2	-31%	71*
CC(C)c1ccc(OCC(=O)Nc2cc(-c3ccccc3)no2)cc1	/	/	36	/	/
Cc1cc(C)cc(NC(=O)C2CCN(S(=O)(=O)c3ccc4c(c3)oc(=O)n4C)CC2)c1	/	/	-1	/	/
CSc1ccc(/C=C/C(=O)c2ccc(O)cc2)cc1	21%	44*	-5	?	91*
SMILES	Pf growth 48h	CHX counter	HCMV inh	Pf growth 96h	Shiga inhibitor
CCc1ccc(C(=O)COC(=O)c2cccs2)cc1	166%	23*	24	/	52
C=CCc1ccc(OCCCCNC2CCCC2)c(OC)c1	-19%	-4	?	22%	-14
O=C(Nc1cccc(-c2nn[nH]n2)c1)c1ccc(Cl)s1	-12%	-1	1	?	-8
Cc1cccc(NC(=O)COC(=O)c2ccc([N+](=O)[O-])o2)c1C	-12%	11	-32	-1%	-10
COc1nc(Nc2ccc(C(C)=O)cc2)nc(OC)n1	15µM*	18*	64	-8%	53*
O=C(CSc1nnnn1-c1ccc2c(c1)OCO2)NCc1cccs1	6%	27*	-8	/	+
Cc1ccc(Nc2nc(C)cc(C)n2)c(C(=O)O)c1	/	/	15	/	/
CC(C)N1C(=O)/C(=C\c2nc3ccccc3c(=O)[nH]2)c2ccccc21	?	-4	77	?	12
O=C(NCCc1c[nH]c2ccccc12)C(=O)Nc1cc2c3c(c1)CC(=O)N3CCC2	1µM*	/	-18	2.9µM*	/
CCc1ccc(NC(=O)CS(=O)CC(=O)Nc2ccc(-n3cnnn3)c(C)c2)cc1 (configuration not stated)	8%	-5	-8	-6%	-5
CSCc1ccc(C(=O)NCc2ccc(F)cc2)cc1	-5%	3	-30	43%	-52
COc1cccc(CC(=O)Nc2ccc(S(=O)(=O)N3CCCCC3)cc2)c1	/	/	-6	/	/
Nc1nc2ccc(C(=O)Nc3ccccc3)cc2s1	64%	93*	141	/	168*
CN(C)c1nc(NCc2ccccc2)nc(N/N=C/c2ccc(Br)cc2)n1	13µM*	-6	-32	?	2
CC(C)CCNC(=O)C(c1ccc(O)cc1)N(Cc1ccco1)C(=O)CCC(=O)Nc1nccs1 (configuration not stated)	?	-4	-21	?	-10
Cc1cccc(C(=O)N2CCC(=O)N(C(COCc3cccc(C(F)(F)F)c3)Cc3ccccc3)CC2)c1 (configuration not stated)	?	-2	?	9.3µM*	-3
CC(C)(C)c1ccc(OC(=O)c2cccnc2)cc1	-15%	18*	-12	?	20
CCOC(=O)c1nc2nc(-c3cccs3)cc(C(F)(F)F)n2n1	23%	4	-25	8.3µM*	-7
COc1ccc(NC(=O)c2cc(-c3cc(C)ccc3O)n[nH]2)cc1Cl	2.1µM*	8	17	?	17
COC(=O)C(O)(CC(=O)Nc1cccc(SC)c1)C(F)(F)F (configuration not stated)	14%	-1	-6	91%	-1
